Active and inactive are the calls of the source. Rule for the calls: active = hit-call score of the fitted dose curve at least 0.9, where 1 is the maximum; inactive = score below 0.9.
Columns and labels:
[1] = ATG_CRE_CIS: Attagene CIS-FACTORIAL HepG2 Assay for human cAMP Responsive Element (CRE) binding protein 3 (AID 2282926); settings: HepG2 CRE cis-reporter, Attagene multiplexed mRNA; actives raise or lower the signal
Procedure, shortened: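 HepG2 cells transiently transfected with cis-element-driven multiple reporter transcription units; CRE reporter mRNA measured 24 h after dosing by RT-PCR, 6-FAM labelling, HpaI digestion and capillary electrophoresis. Bidirectional fit versus DMSO baseline.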

[2] = target: CCAAT/enhancer-binding protein beta (Homo sapiens) (UniProt P17676); assay: ATG_C_EBP_CIS: Attagene CIS-FACTORIAL HepG2 Assay for human CCAAT/Enhancer Binding Protein (C/EBP) beta (AID 2282927); settings: HepG2 Attagene cis-factorial transcription factor reporter; actives raise or lower the signal
Procedure, shortened: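 Transiently transfected HepG2 (MRTU library, endogenous TF-driven promoters); 24 h dosing; total RNA → oligo(dT) RT → PCR → 6-FAM primer extension → HpaI digest → CE; fit bidirectionally vs DMSO.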

[3] = ATG_CMV_CIS: Attagene CIS-FACTORIAL HepG2 Assay for human CMV (Internal Marker) (AID 2282928); settings: HepG2 CMV promoter reporter, transcription factor profiling; actives raise or lower the signal;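 note: endpoint acts as a background internal control marker rather than a target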
Procedure, shortened: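 CMV internal-marker background readout in transiently transfected HepG2 cells bearing cis-regulated reporter units. Reporter mRNA is measured 24 h after dosing by RT-PCR and capillary electrophoresis, with bidirectional fitting against DMSO.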

[4] = ATG_DR4_LXR_CIS: Attagene CIS-FACTORIAL HepG2 Assay for human Liver X Receptor (LXR), DR4 submotif (AID 2282929); settings: HepG2 Attagene DR4 cis-reporter, mRNA transcription; actives raise or lower the signal
Procedure, shortened: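 Fluorescence intensity of labelled reporter cDNA fragments, separated by capillary electrophoresis, gives the signal. HepG2 cells bearing cis-regulated reporter constructs were treated 24 h; activity fitted bidirectionally relative to DMSO negative control.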

[5] = target: Aryl hydrocarbon receptor (Homo sapiens) (UniProt P35869); assay: ATG_Ahr_CIS: Attagene CIS-FACTORIAL HepG2 Assay for human Aryl Hydrocarbon Receptor (Ahr) (AID 2282930); settings: HepG2 AhR cis-factorial reporter transcription; actives raise or lower the signal
Procedure, shortened: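 Read-out: reporter mRNA quantified by RT-PCR with fluorescent primer extension and capillary electrophoresis. Human HepG2 liver cells carried transfected cis-promoter reporter units and were exposed to chemical for 24 h; gain or loss fitted relative to DMSO.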

[6] = ATG_AP_1_CIS: Attagene CIS-FACTORIAL HepG2 Assay for human Activator Protein 1 (AP-1) (AID 2282931); settings: HepG2 Attagene cis-factorial AP-1 reporter mRNA; actives raise or lower the signal
Procedure, shortened: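 Multiplexed HepG2 reporter assay, 24 h dosing. mRNA induction detected by RT-PCR plus capillary electrophoresis. Activity fitted in both directions against DMSO.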

[7] = ATG_AP_2_CIS: Attagene CIS-FACTORIAL HepG2 Assay for human Activator Protein 2 (AP-2) (AID 2282932); settings: HepG2 AP-2 cis-reporter, Attagene transcription factor profiling; actives raise or lower the signal
Procedure, shortened: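 HepG2 cells transiently transfected with cis-element reporter units and exposed for 24 h. Reporter mRNA measured by RT-PCR, FAM labelling, HpaI digestion and capillary electrophoresis. Changes in either direction fitted relative to DMSO.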

[8] = ATG_BRE_CIS: Attagene CIS-FACTORIAL HepG2 Assay for human Bone Morphogenetic Protein (BMP) Response Element (BRE) (AID 2282933); settings: HepG2 BMP response element reporter, Attagene transcription factor profiling; actives raise or lower the signal
Procedure, shortened: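 Endogenous transcription factor activity read in transiently transfected HepG2 cells after 24 h chemical exposure. Bidirectional curve fitting against DMSO; readout is reporter transcript level by RT-PCR with capillary electrophoresis of labelled products.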

[9] = target: Retinoic acid receptor alpha (Homo sapiens) (UniProt P10276); assay: ATG_DR5_RAR_CIS: Attagene CIS-FACTORIAL HepG2 Assay for human Retinoic Acid Receptor Alpha (RARE), DR5 submotif (AID 2282934); settings: HepG2 Attagene cis-factorial RARE DR5 reporter, mRNA; actives raise or lower the signal
Procedure, shortened: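 Read-out: DR5-driven reporter transcript measured by RT-PCR, 6-FAM primer extension, HpaI digest and capillary electrophoresis. Human HepG2 liver cells carry transiently transfected cis-element reporter constructs; dosing lasts 24 h. Gain or loss of signal fitted against DMSO baseline.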

[10] = target: Transcription factor E2F1 (Homo sapiens) (UniProt Q01094); assay: ATG_E2F_CIS: Attagene CIS-FACTORIAL HepG2 Assay for human E2F Transcription Factor 1 (AID 2282935); settings: HepG2 Attagene cis-reporter, E2F reporter RNA transcripts; actives raise or lower the signal
Procedure, shortened: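 Endogenous E2F1 activity read through cis-promoter reporter units transfected into HepG2. After 24 h compound treatment, reporter mRNA measured by RT-PCR, HpaI digestion and capillary electrophoresis. Bidirectional fit versus DMSO.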

[11] = ATG_E_Box_CIS: Attagene CIS-FACTORIAL HepG2 Assay for human Enhancer Box (E-box) (AID 2282936); settings: HepG2 E-box cis-reporter transcription, actives raise or lower the signal
Procedure, shortened: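 HepG2 cells transiently transfected with multiplexed cis-element reporter units, dosed 24 h; reporter mRNA quantified by RT-PCR, 6-FAM labelling, HpaI digestion and capillary electrophoresis. E-box (USF1) signal fitted bidirectionally vs DMSO.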

[12] = ATG_M_61_CIS: Attagene CIS-FACTORIAL HepG2 Assay for M61 Transcription Factor (Internal Marker) (AID 2282937); settings: HepG2 Attagene CIS-FACTORIAL M61 internal marker reporter; actives raise or lower the signal
Procedure, shortened: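 Endogenous transcription factor activity in HepG2 is read through transiently transfected cis-element reporter units. After 24 h dosing, RNA undergoes reverse transcription, PCR and primer extension with 6-FAM before capillary electrophoresis; DMSO-referenced bidirectional fit.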

[13] = ATG_EGR_CIS: Attagene CIS-FACTORIAL HepG2 Assay for human Early Growth Response 1 (EGR1) (AID 2282938); settings: HepG2 Attagene CIS-FACTORIAL EGR reporter mRNA; actives raise or lower the signal
Procedure, shortened: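 Activity is taken as induction or loss of reporter mRNA versus DMSO, fitted bidirectionally. Transcripts from cis-regulated reporter units in transiently transfected HepG2 were measured after 24 h by RT-PCR with capillary electrophoresis.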

[14] = ATG_Ets_CIS: Attagene CIS-FACTORIAL HepG2 Assay for human Erythroblast Transformation Specific (ETS) (AID 2282941); settings: HepG2 ETS cis-reporter transcription, actives raise or lower the signal
Procedure, shortened: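 HepG2 cells transfected with multiple cis-regulated reporter units measuring endogenous ETS-driven transcription, 24 h after dosing. Reporter mRNA quantified by RT-PCR with capillary electrophoresis; bidirectional fit relative to DMSO.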

[15] = target: Hepatocyte nuclear factor 3-beta (Homo sapiens) (UniProt Q9Y261); assay: ATG_FoxA2_CIS: Attagene CIS-FACTORIAL HepG2 Assay for human Forkhead box A2 (FOXA2) (AID 2282942); settings: HepG2 cis-reporter transcription factor activity, 24 h; actives raise or lower the signal
Procedure, shortened: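 Reporter transcript induction is measured by fluorescence after capillary electrophoresis of RT-PCR products from HepG2 cells exposed 24 h. Cis-regulated reporter units report endogenous factor activity; curves fitted both directions against DMSO.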

[16] = ATG_FoxO_CIS: Attagene CIS-FACTORIAL HepG2 Assay for human Forkhead box O (FoxO) (AID 2282943); settings: HepG2 Attagene cis-reporter, FoxO element, mRNA; actives raise or lower the signal
Procedure, shortened: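 Read-out: fluorescence of 6-FAM-labelled reporter cDNA fragments resolved by capillary electrophoresis. Transiently transfected HepG2 cells were dosed for 24 h; activity fitted in both directions relative to DMSO controls.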

[17] = ATG_GATA_CIS: Attagene CIS-FACTORIAL HepG2 Assay for human GATA Binding Protein (AID 2282944); settings: HepG2 GATA cis-element reporter, Attagene multiplex mRNA; actives raise or lower the signal
Procedure, shortened: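 Reporter transcripts from a GATA cis-regulated unit, among multiplexed reporters in transfected HepG2 cells, were measured by RT-PCR with capillary electrophoresis after 24 h dosing. Induction or loss scored relative to DMSO.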

[18] = ATG_GLI_CIS: Attagene CIS-FACTORIAL HepG2 Assay for human Zinc Finger Protein GLI1 (AID 2282945); settings: HepG2, Attagene cis-factorial reporter mRNA, GLI element; actives raise or lower the signal
Procedure, shortened: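 Transiently transfected HepG2 cells report endogenous transcription factor activity via cis-element-driven reporter units. After 24 h compound exposure, reporter mRNA was measured by RT-PCR with capillary electrophoresis; bidirectional fitting against DMSO baseline.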

[19] = ATG_M_19_CIS: Attagene CIS-FACTORIAL HepG2 Assay for M19 Transcription Factor (Internal Marker) (AID 2282939); settings: HepG2 Attagene CIS-FACTORIAL M19 internal marker reporter; actives raise or lower the signal
Procedure, shortened: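 Internal marker readout, fitted in both directions against DMSO, from HepG2 cells carrying transfected cis-element reporter constructs; RT-PCR and capillary electrophoresis of reporter mRNA after 24 h exposure.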

Measured: AC50

Retinoic acid receptor alpha (Homo sapiens), sequence (P10276 whole entry, looked up): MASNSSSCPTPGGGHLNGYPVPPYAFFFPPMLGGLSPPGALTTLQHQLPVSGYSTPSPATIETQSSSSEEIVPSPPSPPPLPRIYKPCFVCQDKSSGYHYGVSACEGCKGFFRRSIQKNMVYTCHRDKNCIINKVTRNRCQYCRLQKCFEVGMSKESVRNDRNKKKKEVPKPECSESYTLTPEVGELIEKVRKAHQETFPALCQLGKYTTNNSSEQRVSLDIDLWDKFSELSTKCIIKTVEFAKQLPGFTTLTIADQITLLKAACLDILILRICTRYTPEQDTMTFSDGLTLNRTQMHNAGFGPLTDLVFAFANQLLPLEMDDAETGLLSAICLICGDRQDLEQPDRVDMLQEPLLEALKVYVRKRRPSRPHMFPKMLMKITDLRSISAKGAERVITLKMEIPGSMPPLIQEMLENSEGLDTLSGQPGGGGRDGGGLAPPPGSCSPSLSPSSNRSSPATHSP
Aryl hydrocarbon receptor (Homo sapiens), sequence (P35869 whole entry, looked up): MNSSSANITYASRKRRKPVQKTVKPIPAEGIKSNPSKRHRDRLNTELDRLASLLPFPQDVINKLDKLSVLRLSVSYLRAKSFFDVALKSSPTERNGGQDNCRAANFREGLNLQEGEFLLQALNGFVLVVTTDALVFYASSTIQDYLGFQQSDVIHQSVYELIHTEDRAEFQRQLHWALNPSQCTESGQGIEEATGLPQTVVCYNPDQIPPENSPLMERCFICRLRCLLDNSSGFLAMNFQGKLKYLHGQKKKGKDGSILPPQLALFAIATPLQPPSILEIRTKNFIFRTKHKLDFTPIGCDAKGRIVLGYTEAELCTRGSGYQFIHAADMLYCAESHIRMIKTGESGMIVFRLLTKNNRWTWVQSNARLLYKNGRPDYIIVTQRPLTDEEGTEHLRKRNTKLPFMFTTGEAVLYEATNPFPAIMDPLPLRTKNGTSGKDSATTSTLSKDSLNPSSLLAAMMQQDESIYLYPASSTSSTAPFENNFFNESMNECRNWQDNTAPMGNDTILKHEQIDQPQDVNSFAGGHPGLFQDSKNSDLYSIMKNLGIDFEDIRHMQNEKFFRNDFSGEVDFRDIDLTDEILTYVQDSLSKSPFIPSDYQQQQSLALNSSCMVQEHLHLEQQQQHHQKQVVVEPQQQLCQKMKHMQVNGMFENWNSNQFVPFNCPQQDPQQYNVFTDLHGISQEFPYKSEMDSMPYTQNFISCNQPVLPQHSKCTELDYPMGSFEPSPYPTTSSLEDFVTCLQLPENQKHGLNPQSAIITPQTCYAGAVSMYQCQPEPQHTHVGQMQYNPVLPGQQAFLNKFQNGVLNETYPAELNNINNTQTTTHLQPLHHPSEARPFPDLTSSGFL
Transcription factor E2F1 (Homo sapiens), sequence (Q01094 whole entry, looked up): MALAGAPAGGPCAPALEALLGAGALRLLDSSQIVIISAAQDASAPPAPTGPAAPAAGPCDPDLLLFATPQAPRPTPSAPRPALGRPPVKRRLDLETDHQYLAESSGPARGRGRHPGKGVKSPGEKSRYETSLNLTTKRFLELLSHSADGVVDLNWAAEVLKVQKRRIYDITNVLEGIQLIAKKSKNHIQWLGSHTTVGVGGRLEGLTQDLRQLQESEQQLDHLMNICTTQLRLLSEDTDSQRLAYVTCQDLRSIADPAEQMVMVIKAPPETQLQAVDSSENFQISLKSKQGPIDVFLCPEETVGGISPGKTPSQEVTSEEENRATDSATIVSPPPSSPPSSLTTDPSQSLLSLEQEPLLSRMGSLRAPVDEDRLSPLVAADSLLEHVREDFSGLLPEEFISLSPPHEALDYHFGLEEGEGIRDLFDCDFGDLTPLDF
Hepatocyte nuclear factor 3-beta (Homo sapiens), sequence (Q9Y261 whole entry, looked up): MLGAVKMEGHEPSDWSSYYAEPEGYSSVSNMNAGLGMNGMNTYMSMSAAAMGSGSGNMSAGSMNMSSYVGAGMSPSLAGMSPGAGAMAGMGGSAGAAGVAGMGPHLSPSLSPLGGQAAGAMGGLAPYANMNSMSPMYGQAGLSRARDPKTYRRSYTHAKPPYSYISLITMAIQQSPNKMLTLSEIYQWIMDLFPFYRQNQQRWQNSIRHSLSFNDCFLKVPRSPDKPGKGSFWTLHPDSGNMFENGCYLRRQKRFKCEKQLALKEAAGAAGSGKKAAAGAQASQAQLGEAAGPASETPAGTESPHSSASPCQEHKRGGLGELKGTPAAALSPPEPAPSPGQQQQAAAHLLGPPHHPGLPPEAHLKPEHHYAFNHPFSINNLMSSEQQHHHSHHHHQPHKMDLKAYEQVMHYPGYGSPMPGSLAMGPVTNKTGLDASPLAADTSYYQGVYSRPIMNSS
CCAAT/enhancer-binding protein beta (Homo sapiens), sequence (P17676 whole entry, looked up): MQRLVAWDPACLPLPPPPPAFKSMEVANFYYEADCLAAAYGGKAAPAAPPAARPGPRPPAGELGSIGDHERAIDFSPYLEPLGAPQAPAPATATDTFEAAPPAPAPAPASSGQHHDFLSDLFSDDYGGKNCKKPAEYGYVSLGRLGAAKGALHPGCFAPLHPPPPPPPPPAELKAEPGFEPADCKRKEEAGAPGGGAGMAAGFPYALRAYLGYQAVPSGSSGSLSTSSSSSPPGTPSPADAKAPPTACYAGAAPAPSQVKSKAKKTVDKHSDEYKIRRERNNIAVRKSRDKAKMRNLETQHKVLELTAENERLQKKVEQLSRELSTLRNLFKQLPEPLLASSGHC

Clc1ccccc1Cl
not listed: [19]
inactive: all other assays above

CCCCCCCCOC(=O)c1ccc(C(=O)OCCCCCCCC)c(C(=O)OCCCCCCCC)c1
active: [18] 26.3 µM
not listed: [19]
inactive: all other assays above

C=CCc1ccc2c(c1)OCO2
not listed: [5] | [19]
inactive: all other assays above

O=C(N[C@H](c1ccccc1)[C@@H]1CN2CCC1CC2)c1c(Cl)ccc(C(F)(F)F)c1Cl
not listed: [9]
inactive: all other assays above

CN(C)C(=O)Nc1ccc(Cl)cc1
active: [5] 58.5 µM
not listed: [9]
inactive: all other assays above

c1ccc2c(c1)-c1cccc3cccc-2c13
active: [19] 0.00801 µM
not listed: [5]
inactive: all other assays above

Nc1ccc([N+](=O)[O-])cc1
not listed: [5] | [9]
inactive: all other assays above

CN(C)c1ccccc1
not listed: [5] | [19]
inactive: all other assays above

c1ccc(NNc2ccccc2)cc1
active: [4] 100 µM
not listed: [5] | [19]
inactive: all other assays above

Cc1ccc(N)c(N)c1
active: [3] 33.3 µM | [6] 27.5 µM | [13] 28.3 µM
not listed: [5] | [19]
inactive: all other assays above

Clc1ccc(C(c2ccc(Cl)cc2)C(Cl)(Cl)Cl)cc1
active: [3] 30.2 µM | [4] 27.6 µM | [6] 51.4 µM
not listed: [9] | [19]
inactive: all other assays above

CN(C)[C@@H]1C(=O)C(C(N)=O)=C(O)[C@@]2(O)C(=O)C3=C(O)c4c(O)cccc4[C@@](C)(O)[C@H]3C[C@@H]12
active: [3] 137 µM
not listed: [9]
inactive: all other assays above

O=[N+]([O-])c1ccc(Oc2ccc(Cl)cc2Cl)cc1
active: [3] 100 µM | [4] 48.1 µM | [5] 68.6 µM | [8] 56.4 µM | [11] 71.5 µM | [13] 28.3 µM
not listed: [9] | [19]
inactive: all other assays above

CCCSC(=O)N(CCC)CCC
not listed: [9]
inactive: all other assays above

COC(=O)c1ccccc1N
active: [5] 43.8 µM
not listed: [9]
inactive: all other assays above

— PubChem BioAssay (EPA / NIEHS)
